Assay outcomes deposited in PubChem BioAssay by several laboratories.
EBV gp42 block – EBV gp42 inhibition; Q1HVG2; Fluorescence polarization binding assay, mP read-out; inhibition, % (tested at 21.74 µM); hit rate 0.42% among 220,000; AID 1085; in the data active means inhibition above about 50%
GLD-1 TGE inh – GLD-1-TGE RNA interaction inhibition (C. elegans); Q17339; purified GLD-1 + fluorescein TGE RNA, fluorescence polarization; inhibition, % at 5.96 µM; hit rate 0.44% among 320,000; AID 2280;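 active means percent inhibition above a per-plate cutoff, the plate mean of test compounds plus 3 SD, cut at about 30% in these data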
Target sequence (Q17339 whole entry, looked up): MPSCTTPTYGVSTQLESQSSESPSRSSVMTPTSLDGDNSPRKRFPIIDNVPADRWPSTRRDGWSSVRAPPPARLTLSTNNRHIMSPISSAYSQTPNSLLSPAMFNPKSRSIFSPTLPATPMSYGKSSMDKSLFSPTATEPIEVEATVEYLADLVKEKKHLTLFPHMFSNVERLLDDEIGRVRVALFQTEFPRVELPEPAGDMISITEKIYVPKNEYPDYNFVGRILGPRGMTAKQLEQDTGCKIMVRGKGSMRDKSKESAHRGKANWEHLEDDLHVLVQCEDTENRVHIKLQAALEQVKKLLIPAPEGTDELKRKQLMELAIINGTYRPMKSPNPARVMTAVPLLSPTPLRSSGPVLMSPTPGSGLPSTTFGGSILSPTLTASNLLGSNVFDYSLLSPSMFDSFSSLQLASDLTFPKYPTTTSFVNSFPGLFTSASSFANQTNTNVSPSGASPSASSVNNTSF
E coli Lon inh – E. coli protease La inhibition. P0A9M0. purified E. coli Lon protease, fluorescence polarization. inhibition, % at 7.94 µM. hit rate 0.42% among 360,000. AID 602123; in the data active means inhibition above about 13%, passing the limit was not always enough
MEX-5 binding – C. elegans MEX-5 TCR-2 RNA binding activity; AID 1832; hit rate 0.38% among 300,000; activity score (negative = inhibition of binding), % at 10 µM; MEX-5/FITC-TCR2 RNA binding, fluorescence polarization; hits give low values;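 active means inhibition past about -25% in most replicates, and total fluorescence under double the plate's negative control median, limit read from the data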
Bcl-xL primary – Bcl-xL (human) inhibition; GST-Bcl-xL / FITC-Bim BH3 peptide fluorescence polarization; inhibition, % at 10.9 µM; hit rate 0.7% among 320,000;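 active means inhibition above the mean of all tested compounds plus 3 SD, cutoff set per campaign, cut at about 30% in these data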;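 further: inhibitors lower millipolarization by displacing the labeled peptide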
Large screens that a line does not name were inactive. Compounds with a hit are over-represented: about 1.3% of the library has one in this group of screens.

COCCNC(=O)NC(=O)CN1C(=O)NC(Cc2c[nH]c3ccccc23)C1=O (configuration not stated)	none (no result: EBV gp42 block)
COc1ccc(C(=O)N/C(=C\c2ccc(SC)cc2)C(=O)NCCCn2ccnc2)cc1OC	none (no result: EBV gp42 block, MEX-5 binding, Bcl-xL primary)
O=C(c1ccc(S(=O)(=O)Nc2ccccc2Cl)cc1)N1CCOCC1	none (no result: EBV gp42 block)
CCC(=O)Nc1cccc(NC(=S)NC(=O)c2ccccc2C)c1	none
O=C(N1CCOCC1)N1CCC(n2nnc3cc(F)ccc32)CC1	GLD-1 TGE inh 40, MEX-5 binding -27, Bcl-xL primary 76
CCCCC1Cc2[nH]c(=S)[nH]c(=O)c2C(c2ccc(F)cc2)O1 (configuration not stated)	none (no result: EBV gp42 block, GLD-1 TGE inh, MEX-5 binding, Bcl-xL primary)
CN(C)c1ccc(N=Cc2nc(-c3ccccc3)oc2O)cc1	EBV gp42 block 165.6, MEX-5 binding -64.1
Cc1occc1C(=O)N/N=C/C1=C(N2CCOCC2)C(=C\c2ccc(Cl)cc2Cl)/CC1	MEX-5 binding -54.0
O=C(CCNC(=O)c1ccc(Cl)cc1)NCC(c1ccco1)N1CCCC1 (configuration not stated)	none (no result: EBV gp42 block, GLD-1 TGE inh, MEX-5 binding, Bcl-xL primary)
CC(=Nc1ccc(Br)cc1)c1sc2ccccc2c1O	MEX-5 binding -30.0
O=C(NNC(=O)c1ccccc1[N+](=O)[O-])c1csc(N2CCOCC2)n1	MEX-5 binding -42 (no result: EBV gp42 block)
CN1CCc2c(sc(NC(=O)C3CCCN3S(=O)(=O)c3ccc(Cl)s3)c2C(N)=O)C1 (configuration not stated)	none (no result: EBV gp42 block)
COc1ccc(C2C=C(c3ccc(Cl)cc3)Nc3nc(NC(C)=O)nn32)cc1 (configuration not stated)	EBV gp42 block 106, GLD-1 TGE inh 119, Bcl-xL primary 139 (no result: E coli Lon inh, MEX-5 binding)
O=[N+]([O-])c1cccc(-c2ncc3ccccn23)c1	none
Nc1nn(-c2ccccc2)c2ccc([N+](=O)[O-])cc12	none (no result: EBV gp42 block)
COc1cc(/C=N/Nc2nc3ccccc3s2)cc([N+](=O)[O-])c1O	Bcl-xL primary 34.2
N#C/C(=C\c1cc(O)c(O)c(O)c1)C(N)=O	MEX-5 binding -27
Cc1nc2ccccc2c2c(N)c3ccccc3n12	Bcl-xL primary 35.3
Cc1ccc2oc(-c3cc(NC(=O)c4ncn[nH]4)ccc3O)nc2c1	none
CCOc1cc(/C=N/NC(=O)c2ccc(-c3csc(Nc4ccc(C)cc4)n3)cc2)ccc1OCC(=O)O	EBV gp42 block 89 (no result: GLD-1 TGE inh, MEX-5 binding, Bcl-xL primary)
Cc1cccc(OCC(=O)Nc2nnc(S(=O)(=O)N3CCCCCC3)s2)c1	none (no result: EBV gp42 block)
COc1ccc(CCN2CC(C(=O)NCc3nc(C)c(C)s3)CCC2=O)cc1 (configuration not stated)	none (no result: EBV gp42 block)
CCN1C(=O)[C@H]2[C@@H](c3ccc(-c4ccc5c(c4)OCO5)c(OC)c3)N[C@@](C)(C(=O)OC)[C@H]2C1=O	none (no result: EBV gp42 block, MEX-5 binding, Bcl-xL primary)
Cc1cc2cc(C(c3nnnn3Cc3ccccc3)N3CCc4ccccc43)c(=O)[nH]c2cc1C (configuration not stated)	Bcl-xL primary 31
CC1CCCN(C(=O)c2ccc(S(=O)(=O)Nc3ccccc3Cl)cc2)C1 (configuration not stated)	Bcl-xL primary 36 (no result: EBV gp42 block)
N#CC1=C(N)Oc2cc(N)ccc2C1c1ccc(F)cc1F (configuration not stated)	Bcl-xL primary 55 (no result: EBV gp42 block)
CCOCCCn1c(=NC(=O)c2cccs2)c(C#N)cc2c(=O)n3cccc(C)c3nc21	EBV gp42 block 54.0, GLD-1 TGE inh 105.7, MEX-5 binding -36.9, Bcl-xL primary 138.2
COc1cc(/C=N/Nc2nc(=O)[nH]nc2C)cc([N+](=O)[O-])c1O	MEX-5 binding -78.7
CC(=O)NC(c1ccc(C(C)C)cc1)c1c(O)ccc2ccccc12 (configuration not stated)	none (no result: EBV gp42 block)
COc1ccc(-n2nnnc2CNC(=O)C(=O)c2c(C)[nH]c3ccccc23)cc1	none (no result: EBV gp42 block)
c1ccc(-c2nnc(-c3ccccn3)nn2)nc1	MEX-5 binding -41.6 (no result: EBV gp42 block)
CC1=C(C(=O)OCc2ccccc2)C(c2ccccc2[N+](=O)[O-])NC(=O)N1C (configuration not stated)	MEX-5 binding -39 (no result: EBV gp42 block)
Cc1nc2ccccc2c(=O)n1CCCN1CCOCC1	none
CSc1nc(N(CCO)CCO)c2sc3nc(-c4ccco4)c4c(c3c2n1)CCC4	EBV gp42 block 56 (no result: GLD-1 TGE inh, Bcl-xL primary)
O=C(O)COc1ccc(/C=N/NC(=O)c2ccc(-c3csc(Nc4ccc(Cl)cc4)n3)cc2)cc1	EBV gp42 block 92 (no result: GLD-1 TGE inh, Bcl-xL primary)
C=CCN1C=C2C(=O)C(C)(OC(=O)CCC(=O)OC)C(=O)C(Br)=C2C=C1c1ccc(OC)cc1 (configuration not stated)	MEX-5 binding -28, Bcl-xL primary 71
COC(=O)c1ccccc1NC(=O)CSc1nnc(C(CO)NC(=O)c2ccccc2Cl)n1C (configuration not stated)	none
